HT1080-NT tox: qHTS for induction of synthetic lethality in tumor cells producing 2HG: qHTS for the HT-1080-NT fibrosarcoma cell line; Potency, µM (series often up to 46.1 µM), inactives show at the highest dose activity, negative = less viability, most hits filed as cytotoxic; AID 686970, 2013; HT-1080-NT fibrosarcoma viability, CellTiter-Glo ATP luminescence, 48 h; 360,000 compounds, 1.6% hits;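 also: NT is the 2HG producing partner of a matched IDH1 knockdown line; 0% = DMSO-treated cells and -100% = media-only wells without cells; nearly all actives have a fitted effect of over 55% in size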
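Compounds were tested in concentration-response format on HT-1080-NT cells for 48 hours at 37 degrees C. Cell viability came from CellTiter-Glo luminescence; curves were classified by r2, response magnitude and activity.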
KB-V1 cytotox: qHTS assay for MDR1-selective chemotherapeutics: Primary screen using the drug-selected MDR subline cells KB-V1; KB-V1 MDR cells viability, CellTiter-Glo, 72 h; Potency, µM (titrated, usually from 46.1 µM), hits mostly cytotoxic; AID 1347076, 2019; 400,000 compounds, 3.4% hits; also: nearly all actives have a fitted effect of over 60% in size
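Following 72 h at 37 degrees C with compound, KB-V1 cell viability was read by CellTiter-Glo luminescence, medium being phenol-red-free DMEM plus 10% FBS; concentration-response parameters came from normalized, curve-fitted qHTS data.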
KB-3-1 cytotox: qHTS assay for MDR1-selective chemotherapeutics: Primary screen using the parental adenocarcinoma cell KB-3-1. KB-3-1 viability, CellTiter-Glo ATP luminescence, 72 h. Potency, µM (titrated, usually from 46.1 µM), hits mostly cytotoxic. 400,000 compounds, 1.4% hits; also: nearly all actives have a fitted effect of over 60% in size
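KB-3-1 parental drug-naive adenocarcinoma cells in DMEM/10% FBS, incubated 72 h at 37 C with pin-transferred compounds across a concentration series. Viability by CellTiter-Glo luminescence; concentration-response curves fitted after normalization.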
TDP1 cell CPT: qHTS for Inhibitors of human tyrosyl-DNA phosphodiesterase 1 (TDP1): qHTS in cells in presence of CPT; Potency, µM (highest dose often 46.2 µM), inactives show at the highest dose activity change, negative = growth inhibition, usual class: inhibitors; chicken DT40 Tdp1-/-;hTDP1 cells + 20 nM CPT, ATP luminescence, 48 h; 420,000 compounds, 12% hits; also: nearly all actives have a fitted effect of over 55% in size
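Cell growth measured by CellTiter-Glo luminescence after a minimum 48 h, 37 C compound exposure with 20 nM CPT in Tdp1-knockout DT40 cells stably expressing hTDP1, seeded 400/well; qHTS titration format.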
DT40 TDP1 no CPT: qHTS for Inhibitors of human tyrosyl-DNA phosphodiesterase 1 (TDP1): qHTS in cells in absence of CPT. 420,000 compounds, 15% hits. DT40 Tdp1-/- hTDP1 cells, no CPT, ATP luminescence, 48 h. Potency, µM (highest dose often 46.2 µM), for inactives: at the top dose activity change, negative = growth inhibition, actives largely listed as inhibitors; also: nearly all actives have a fitted effect of over 55% in size
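Compound effects on proliferation are scored in DT40 Tdp1-/-;hTDP1 cells in the absence of CPT. ATP levels (CellTiter-Glo luminescence) are recorded after a ≥48 hr, 37 °C incubation.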
HT1080 IDH1KD tx: qHTS for induction of synthetic lethality in tumor cells producing 2HG: qHTS for the HT-1080-IDH1KD cell line; HT-1080 IDH1 knockdown viability, ATP luminescence, 48 h; Potency, µM (top dose mostly 46.1 µM), without a hit: at the top dose activity, negative = toxicity, hits mostly cytotoxic; 360,000 compounds, 2% hits;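 also: 0% = DMSO wells and -100% = cell-free medium wells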
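% activity derives from luminescence (CellTiter-Glo), normalised to DMSO and no-cell wells. HT-1080-IDH1KD cells, 750/well, had 48 h compound exposure at 37 °C.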
Starred values were filed as active, the others as inactive; i = inactive; ? = inconclusive; . = no result shown. Rows were chosen to be rich in hits. Some 19% of all compounds tested hit in one or more screens of this group. Calls follow the shape of the dose curve; as a rule, active = well fitted curve in the direction sought with a large enough effect; inconclusive = small, poorly fitted or top-dose-only effect, or another doubt; inactive = no such curve, though single readings can be large; an effect the other way counts as inactive or inconclusive. Unless noted, % is scaled to controls: 0 for no effect and ±100 for the full control effect; potency is read from the fitted curve at half-maximal effect.

SMILES	HT1080-NT tox	KB-V1 cytotox	KB-3-1 cytotox	TDP1 cell CPT	DT40 TDP1 no CPT	HT1080 IDH1KD tx
O=c1cc(Nc2ccc3c(c2)OCO3)[nH]c(=O)n1-c1ccc(Br)cc1	?	?	i	?	23µM*	35µM*
N#Cc1ccccc1NC(=O)CSc1ccc([N+](=O)[O-])cn1	0%	i	i	?	-20%	6%
COc1cccc(NC(=O)c2sc(-n3nc(C)c(Cc4ccccc4Cl)c3C)nc2C)c1	.	.	.	-17%	?	.
CCCc1cc(C(=O)N(C2CCCCC2)C2CCCCC2)no1	7%	i	i	?	29µM*	5%
Cc1ccc(Cn2c(CO)cnc2SCC(=O)Nc2ccc(C)c(Cl)c2)cc1	.	i	i	18µM*	23µM*	.
COc1cccc2sc(N(CCN(C)C)C(=O)c3ccc4c(c3)CCCC4)nc12	-3%	i	i	?	?	-15%
Cc1nnsc1Sc1ccccc1	17%	?	i	-3%	0%	?
CCc1nc(SC)ncc1C(=O)N1CCN(c2cc(C)ccc2C)CC1	.	i	i	-25%	15µM*	.
O=C1/C(=C\c2ccc(O)c(O)c2)C(c2ccccc2)=NN1c1ccccc1	-25%	i	i	?	21µM*	-10%
CCn1c(SCC(=O)N2CCc3ccccc32)nnc1-c1c[nH]c2ccccc12	-4%	?	?	?	21µM*	-1%
Cc1ccc(OCC(=O)NCCNC(=O)c2ccncc2)cc1	0%	?	?	5%	-12%	4%
COc1c(C)cccc1C(=O)Nc1ccc(Cl)c(-c2nc3cc(C)ccc3o2)c1	.	i	i	15µM*	9.2µM*	.
CCOCCc1nn2c(=O)cc(COC(=O)COc3ccccc3Cl)nc2s1	.	i	i	-6%	0%	.
O=C(CN1CCCC1)Nc1cc(C(F)(F)F)ccc1Cl	?	i	i	4%	-4%	18%
CC(=NNC(=S)Nc1cccc(Cl)c1)c1ccccn1	18µM*	?	?	0.082µM*	0.021µM*	?
CCc1ccc2c(-c3cccc(Cl)c3)nc(=O)n(CC)c2n1	.	.	.	14%	?	.
Cc1ccc(CN2CCCn3nc(C(=O)NCC(C)c4ccccc4)cc3C2=O)cc1 (configuration not stated)	.	i	i	?	16µM*	.
NC(=O)c1c(NC(=O)c2ccncc2)sc2c1CCCC2	1%	?	i	?	16µM*	7%
CCc1nn(C(CC)C(=O)NCCCN2CC(C)CC(C)C2)c(=O)c2cc3oc(C)cc3n12 (configuration not stated)	-21%	i	i	16µM*	?	?
